Compound activity (PubChem)
FMDV antiviral: High Throughput Screening for Foot and Mouth Disease Virus Antivirals; actives 1.2% (n = 410,000); FMDV antiviral cell-based qHTS; Potency, µM (series often up to 57.9 µM), usual class: inhibitors; calls by dose curve; tested in HEK293T cells; note: read-out not given here; nearly all actives have a fitted effect of over 45% in size
MARV entry inh: qHTS for inhibitors of binding or entry into cells for Marburg Virus; Potency, µM (doses to about 37.8 µM), hits mostly inhibitors; actives 1.8% (n = 300,000); AID 540276, 2011; Marburg virus pseudotyped entry inhibition, cell reporter; calls by dose curve; tested in HEK293 cells
HCV inhibitor: qHTS Assay for Inhibitors of Hepatitis C Virus (HCV); actives 3.4% (n = 340,000); Huh7.5.1 HCVcc-Cre infection, luciferase reporter, 44 h; AID 651820, 2012; Potency, µM (highest dose often 41.8 µM), hits mostly inhibitors
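1,000 cells/well; 4 h culture; + compound; + HCVcc-Cre (~0.5 moi); 44 h; luciferase substrate, RT 15 min; read 15 sec.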
Sm TGR inh: qHTS Assay for the Inhibitors of Schistosoma Mansoni Peroxiredoxins; Potency, µM (titrated, usually from 114 µM), most hits filed as inhibitors; actives 3% (n = 360,000); purified TGR, DTNB reduction, TNB absorbance 405 nm; note: nearly all actives have a fitted effect of over 60% in size
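First, TGR (20 nM dispensed) and NADPH were mixed with compound. Second, a 15 min room-temperature incubation followed. Third, further NADPH and then DTNB were added to start the reaction. Finally, TNB absorbance was monitored kinetically.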
RE007 growth inh: qHTS Assay for Inhibitors of the HIV-1 protein Vpr. S. pombe RE007 Vpr strain, BacTiter-Glo ATP luminescence, 24 h. AID 651644, 2012. Potency, µM (doses to about 92.2 µM), hits mostly inhibitors. actives 0.21% (n = 360,000); active = well fitted falling curve with a large enough effect; inconclusive = small, poorly fitted or top-dose-only effect; inactive = no such curve, though single readings can be large or run the other way; note: nearly all actives have a fitted effect of over 50% in size
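Fission yeast RE007 carrying one integrated HIV-1 vpr copy, seeded at OD 0.01 in PMG+AL medium with 23 nL pinned compound. Grown 24 h at 30 degrees; viability read by BacTiter-Glo luminescence after 5 min.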
LASV entry inh: qHTS for Inhibitors of binding or entry into cells for Lassa Virus | Lassa virus pseudotype entry inhibition, cell reporter | actives 1.2% (n = 300,000) | AID 540256, 2011 | Potency, µM (doses to about 37.9 µM), hits mostly inhibitors; calls by dose curve; tested in HEK293 cells; note: nearly all actives have a fitted effect of over 50% in size
Hits are given with their value; n = inactive; u = inconclusive; x = not tested or not shown; [ ] = remark or other dose. Compounds with a hit are over-represented: about 7.2% of the library has one in this group of screens. Unless noted, calls come from the whole dose curve; as a rule, active = well fitted curve in the direction sought with a large enough effect; inconclusive = small, poorly fitted or top-dose-only effect, or another doubt; inactive = no such curve, though single readings can be large; an effect the other way counts as inactive or inconclusive.

SMILES	FMDV antiviral	MARV entry inh	HCV inhibitor	Sm TGR inh	RE007 growth inh	LASV entry inh
COc1ccc(CN(C2CCCCC2C)S(=O)(=O)c2ccc(S(=O)(=O)N(C)C)cc2)cc1OC (stereo unspecified)	n	u	n	n	n	u
COc1ccc(NC(=O)c2ccc3oc(=O)c(S(=O)(=O)c4ccc(C)cc4)cc3c2)cc1OC	u	n	x	n	x	n
O=C(NN=C1C[C@@H](O)[C@H](O)[C@H]2[C@@H]3C(=O)N(C[C@@H]4CCCO4)C(=O)[C@@H]3CC[C@@H]12)OCc1ccccc1	x	n	x	x	x	u
COc1ccc(C(=O)C2CCN(C(=O)c3ccc(OC)cc3)CC2)cc1	n	u	7.94µM	n	n	u
C=CCOC(=O)C1=C(C)NC(SCC(=O)Nc2ccc(C)c(Cl)c2)=C(C#N)C1c1ccco1 (stereo unspecified)	n	10µM	6.3µM	n	n	n
Cc1nn(-c2ccc([N+](=O)[O-])cc2)c2c1C(c1ccc(OC(F)F)cc1)N1C(=N2)C(=O)Nc2ccccc21 (stereo unspecified)	n	u	2µM	x	n	u
c1ccc(CNc2nc(-c3ccccc3)nc3ccccc23)cc1	n	u	u	n	u	n
CC(C)(C)c1ccc(S(=O)(=O)Nc2ccc(Cc3ccncc3)cc2)cc1	n	u	u	n	n	10µM
COc1ccc(C(=O)N(Cc2ccco2)Cc2ccccc2F)cc1Cl	n	n	x	n	x	u
Cc1ccc(C(=O)CSc2nnc(CNc3ccc(C)cc3C)n2Cc2ccco2)cc1	u	u	u	n	n	26µM
Cc1ccccc1-c1cc(C(=O)NCc2cccc(C(F)(F)F)c2)n(CC2CC(c3cccnc3)=NO2)n1 (stereo unspecified)	n	x	8.9µM	x	n	x
Cc1ccn2cc(-c3ccc(C)c(NS(=O)(=O)c4ccc(Cl)cc4)c3)nc2c1	n	n	x	n	x	u
CCN(CC)/C(Sc1ccccc1)=C(\C(Cl)=C(Cl)Cl)[N+](=O)[O-]	n	n	n	22µM	n	n
Cc1ccc(CSC(Nc2ccc(F)cc2)=C(C#N)C#N)cc1	n	u	8.9µM	n	n	13µM
O=C(c1cnccn1)N1CCC[C@@]2(CCN(Cc3cc(C(F)(F)F)cc(C(F)(F)F)c3)C2)C1	n	x	x	x	x	x
COc1ccccc1CN1CC2(CCN(C(=O)c3ccncc3)CC2)C1	n	x	x	x	x	x
O=C(N/N=C/c1c(O)ccc2ccccc12)c1[nH]ncc1Br	n	u	u	n	n	16.4µM
COC/C=C/C1=CC2=CC(=O)C(C)(OC(=O)c3cnc4ccccc4n3)C(=O)C2=CN1Cc1ccc(OC)cc1 (stereo unspecified)	n	n	n	16µM	n	x
COc1cccc(C2c3[nH]c4ccccc4c3CCN2Cc2cnn(C)c2)c1 (stereo unspecified)	n	x	n	n	n	x
COCC(=O)Nc1c(C(=O)Nc2ccc3c(c2)OCCO3)oc2ccccc12	n	11µM	u	n	n	u
Cc1nc(C)c(-c2csc(Nc3ccc(F)cc3)n2)s1	n	u	4.5µM	n	n	u
COc1ccc(Cn2cc([N+](=O)[O-])nc2C)cc1[N+](=O)[O-]	n	u	n	n	n	n
CCOc1ccc(C(=O)N2CCC(c3noc(-c4ccc(S(=O)(=O)N5CCCC5)cc4)n3)CC2)cc1	n	u	x	n	x	u
COc1cccc(NC(=O)CSc2ccc(-c3sc(C)nc3C)nn2)c1	32µM	u	32µM	n	n	u
C=CCn1c(=O)c(C(=O)NC(C)c2ccccc2)c(O)c2ccccc21 (stereo unspecified)	n	x	n	n	n	x
SMILES	FMDV antiviral	MARV entry inh	HCV inhibitor	Sm TGR inh	RE007 growth inh	LASV entry inh
Cc1noc(C)c1S(=O)(=O)Nc1ccc(C(=O)Nc2ccc(C(C)C)cc2)cc1	n	n	x	n	x	u
COc1cccc(Cn2c(=O)c(-c3ccc(Cl)cc3)nc3cnc(OC)nc32)c1	n	x	x	x	x	x
CCc1ccc(N(CC)C(=O)Cn2c(=O)oc3ccccc32)cc1	u	n	x	n	x	n
Cc1cccc(CS(=O)(=O)Cc2ccc(C(=O)NCc3ccccc3)o2)c1	n	x	u	44.7µM	n	n
CCn1c(-c2cccnc2)nc2cc(NC(=O)COC)cc(C(=O)N3CC[C@@H]4CCCC[C@H]4C3)c21	n	x	x	x	x	x
COc1cc(NC(=O)c2cc(-c3cccc(O)c3)on2)cc(OC)c1OC	u	x	11µM	n	n	x
COc1ccc2oc(=O)cc(CN3CCN(C(=O)c4ccccc4Br)CC3)c2c1	n	n	x	n	x	n
COc1ccccc1CCNC(=O)C1CCN(c2nnc(C)c3c(C)n(-c4ccc(C)cc4)nc23)CC1	n	x	u	n	n	u
CCn1cc(CNC(=O)c2cc(COc3ccc(F)cc3Cl)on2)cn1	n	14.6µM	u	n	n	u
CC1(C)OC2CC3C4CC(F)C5=CC(=O)C=C[C@@]5(C)[C@@]4(F)C(O)C[C@@]3(C)[C@]2(C(=O)CO)O1 (stereo partly specified)	n	x	x	x	x	x
Cc1ccc(-c2csc(NC(=O)c3ccc(S(=O)(=O)N4CCc5ccccc54)cc3)n2)cc1	u	n	4.5µM	n	n	n
CN(C)CCCN(C(=O)c1ccc(C(=O)c2ccccc2)cc1)c1nc2cc3c(cc2s1)OCO3	u	15.8µM	14.1µM	n	n	11.2µM
CCOc1ccccc1Nc1cc(C)c2cccc(C)c2n1	n	u	7.9µM	n	n	n
COc1cc(/C=C2\SC(=O)N(c3ccccc3Cl)C2=O)cc([N+](=O)[O-])c1O	u	x	n	n	35µM	x
CCCCOc1ccc(Br)cc1CSC(=N)N	13µM	u	2µM	n	n	u
CCNc1nc(SCc2ccccc2)nc(N2CCOCC2)n1	n	u	5.62µM	n	n	u
CCCCNc1c(-c2cccc(-c3ccc(OC)cc3)c2)nc2cc(C)ccn12	25µM	x	11µM	x	n	x
COc1ccc(C)cc1N1CC(C(=O)Nc2cccc(C(=O)NC3CC3)c2)CC1=O (stereo unspecified)	n	x	x	x	n	x
Cn1c2ccccc2c(=O)c2cc(C#CC3=CCCCC3)ccc21	n	x	u	2.2µM	n	x
Cc1ccc(S(=O)(=O)c2ccc([N+](=O)[O-])o2)cc1	18µM	7.9µM	3.5µM	x	7.9µM	u
CC(C)c1nc2oc3c(NCc4cccnc4)ncnc3c2c2c1CCC2	n	n	7.08µM	n	n	u
Cc1cccc(N=Nc2c(N)n[nH]c2-c2ccc(Cl)cc2)c1	n	u	u	n	n	n
COc1ccc(C2c3cc(OC)c(OC)cc3CCN2C(=O)c2ccccc2)cc1OC (stereo unspecified)	n	n	n	n	n	u
COc1ccc(CCC(=O)Nc2ccc(S(=O)(=O)N3CCOCC3)cc2)cc1	n	n	n	n	n	n
O=C(CN(c1ccc(Cl)cc1)S(=O)(=O)c1ccc(Cl)c([N+](=O)[O-])c1)NCCc1ccc(F)cc1	n	n	u	u	n	n
CC(=O)N(Cc1c(C#N)c2ccccc2n1C)c1ccccc1	n	n	n	n	n	n
O=C1CCCc2oc3ccc(NS(=O)(=O)c4cccc5cccnc45)cc3c21	n	u	u	n	n	n
O=C(CCS(=O)(=O)c1ccc(Br)s1)NCc1ccccc1	n	n	n	u	n	n
CSC1=NC=C(C#N)C2=NC(c3c(Cl)cccc3Cl)NN12 (stereo unspecified)	39.8µM	x	x	x	n[18.4 µM]	x
